“And” between values parts separate entries of the source, which are not always exact repeats. Equal entries are not always repeated. Screen size: about 16,000 compounds; about 2,600 (16%) were called active. Inconclusive results (about 20%) are left out. Calls follow the shape of the dose curve; as a rule, active = well fitted curve in the direction sought with a large enough effect; inconclusive = small, poorly fitted or top-dose-only effect, or effect the other way; inactive = no such curve, though single readings can be large or run the other way. The list is a sample of the results.
Each compound was assayed against Cytochrome P450 2D6 (Homo sapiens) (UniProt P10635) (assay: Cytochrome panel assay with activity outcomes). Details: recombinant CYP, pro-luciferin dealkylation, luminescence, p450-cyp2d6; series mostly up to 57.1 µM.
Chain of Cytochrome P450 2D6 (Homo sapiens) (P10635 whole entry, looked up): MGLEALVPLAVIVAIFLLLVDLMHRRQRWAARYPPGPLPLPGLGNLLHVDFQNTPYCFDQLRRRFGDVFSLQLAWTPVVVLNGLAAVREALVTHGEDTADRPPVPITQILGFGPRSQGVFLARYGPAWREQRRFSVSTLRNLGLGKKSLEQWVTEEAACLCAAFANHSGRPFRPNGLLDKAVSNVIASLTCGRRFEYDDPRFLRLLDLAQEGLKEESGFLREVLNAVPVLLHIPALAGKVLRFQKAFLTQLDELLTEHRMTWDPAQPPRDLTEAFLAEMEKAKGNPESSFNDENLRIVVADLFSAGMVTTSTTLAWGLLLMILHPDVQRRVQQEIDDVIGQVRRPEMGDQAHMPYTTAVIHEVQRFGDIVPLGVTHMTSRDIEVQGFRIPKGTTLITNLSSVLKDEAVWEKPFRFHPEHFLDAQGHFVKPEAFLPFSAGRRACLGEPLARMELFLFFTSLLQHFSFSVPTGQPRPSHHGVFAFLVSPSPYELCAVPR
% is scaled to controls: 0 for no effect and ±100 for the full control effect.

Row | Structure (SMILES) | AC50 | activity, negative = inhibition
1 | CCCSc1cc(N2CCCC2)nc(-c2ccccc2)n1 | inactive | –
2 | COC(=O)c1sccc1NC(=O)c1cc(-c2cc(C)ccc2C)nc2ccccc12 | inactive | –
3 | Cc1cc(=O)oc2cc(O)ccc12 | – | 0.168% [at 25.6 µM] (inactive)
4 | CC(=O)NN1C(=O)/C(=C\c2ccc(C)cc2)SC1=S | inactive | –
5 | COc1ccccc1-c1nc(N(C)C)c2ccccc2n1 | 3.16 µM (active) | –
6 | C(=N\Nc1nc(Nc2ccccc2)nc(N2CCOCC2)n1)/c1c[nH]c2ccccc12 | inactive | –
7 | CCOc1ccccc1NC(=O)CSc1nnc(-c2cnccn2)n1C | 12.6 µM (active) | –
8 | O=C(Nc1cccc(F)c1)N1CCC2(CC1)CCN(C(=O)c1csnn1)CC2 | inactive | –
9 | O=C(c1ccc(Cl)cc1)N1CCN(c2cc(=O)[nH]nc2-c2ccccc2)CC1 | inactive | –
10 | Cc1nc2c(c(-c3ccccc3)c1C#N)C(=O)c1ccccc1-2 | inactive | –
11 | CCOc1ccc(-n2ccnc2SCC(=O)Nc2nnc(C)s2)cc1 | inactive | –
12 | OC[C@@H]1NC[C@@H](O)[C@@H](O)[C@H]1O | inactive | –
13 | Cc1ccccc1-c1nccc(NCc2cccs2)n1 | 2.51 µM (active) | –
14 | C[C@H](O/N=C1/[C@H]2O[C@@H]2[C@@H](O)[C@H]2[C@H]1CCn1c(=O)n(-c3ccccc3)c(=O)n12)c1cn([C@H]2COC[C@H]2O)nn1 | – | -1.7% [at 11.4 µM] (inactive)
15 | CSc1nc2ccc3nc(NC(=O)c4cccs4)sc3c2s1 | inactive | –
16 | Cc1cc(Cl)ccc1Oc1ncc(-c2ccc(Cl)cc2)cn1 | inactive | –
17 | O=C1NC(c2ccccc2)=NC1(NS(=O)(=O)c1ccccc1)C(F)(F)F (stereo not drawn) | inactive | –
18 | COc1ccccc1N1CCN(CCCCNC(=O)c2ccc3ccccc3c2)CC1 | 3.16 µM (active) and 3.98 µM (active) | –
19 | COC(=O)[C@@H]1[C@@H]2C[C@H]3c4[nH]c5cc(OC)ccc5c4CCN3C[C@@H]2C[C@H](OC(=O)c2cc(OC)c(OC)c(OC)c2)[C@H]1OC | – | -9.04% [at 25.6 µM] (inactive)
20 | COc1ccc(CCN2C(=O)C(O)=C(C(=O)c3ccco3)C2c2cccs2)cc1OC (stereo not drawn) | inactive | –
21 | COCC(=O)N1CCC[C@@]2(CCN(Cc3ccc(C#N)cc3)C2)C1 | inactive | –
22 | CC1(C)C(=O)N(CCN2CCC(C(=O)c3ccc(F)cc3)CC2)c2ccccc21 | 1.26 µM (active) | –
23 | O=C(c1ccncc1)N1CCC2(CCCN(Cc3ccncc3)C2)CC1 | 6.31 µM (active) | –
24 | CC(=O)OC[C@@H]1O[C@H](C/C=N\O[C@@H](C)CN2CCCCc3nc(C)c(C)cc32)C=C[C@@H]1OC(C)=O | 3.16 µM (active) | –
25 | O=C1[C@@H]2[C@H]3[C@H](O)[C@H](O)C/C(=N/OC[C@@H](O)COCc4ccco4)[C@H]3CC[C@H]2C(=O)N1c1ccc(F)cc1F | – | -0.021% [at 11.4 µM] (inactive)

Row | Structure (SMILES) | AC50 | activity, negative = inhibition
26 | CC(C)(C)C(=O)[C@H]([C@@H](c1ccccc1)N1CCOCC1)N1CCOCC1 | – | 6.76% [at 11.4 µM] (inactive)
27 | COC(=O)C1=C(C)NC(=O)NC1c1ccsc1 (stereo not drawn) | inactive | –
28 | COCCn1c(=O)c(C)nc2cnc(Nc3cccc(OC)c3)nc21 | inactive | –
29 | O=C(CN1CCN(Cc2ccccc2)CC1)c1ccc(Br)cc1 | 1.41 µM (active) | –
30 | CCCCCCCCCCCCCCCCCCc1ccc(C(=O)/C=C\C(=O)O)cc1 | inactive | –
31 | O=C1CCN(S(=O)(=O)c2ccccc2)N1 | inactive | –
32 | Cc1cccc(NC(=O)Cn2cccc2)c1 | inactive | –
33 | O=C(O)[C@@H]1CCCNC1 | inactive | –
34 | Nc1nc(N)c(N=Nc2ccc(C(=O)O)c(O)c2)c(N)n1 | – | -8.46% [at 11.4 µM] (inactive)
35 | Cc1ccc(/C=C/c2nnc(-c3ccc(C)cc3)o2)cc1 | inactive | –
36 | NCCSSCCN | inactive | –
37 | COc1cccc(Cn2c(=O)c(-c3cccs3)nc3cnc(Nc4cccc(OC)c4)nc32)c1 | inactive | –
38 | CC1=CC(=O)N(c2cccc(C(F)(F)F)c2)C1c1ccc(Cl)cc1 (stereo not drawn) | 2.51 µM (active) | –
39 | COc1ccccc1CN1CC[C@@]2(CCCN(C(=O)c3cccn3C)C2)C1 | 0.316 µM (active) | –
40 | COc1ccc(-c2cc(C(=O)Nc3nc4c(C)cccc4s3)c3ccccc3n2)cc1OC | inactive | –
41 | c1ccc(SC(Sc2ccccc2)c2ccc3c(c2)OCO3)cc1 | 3.16 µM (active) | –
42 | CCOC(=O)c1c(C)nc2c(c1-c1ccc(OC)cc1)C(=O)CC(C)(C)C2 | inactive | –
43 | O=C(N/N=C/c1ccccn1)c1ccc(Br)o1 | inactive | –
44 | CC(C)C(C(=O)NCC1CCCO1)N(Cc1ccco1)C(=O)CNS(=O)(=O)c1ccc(F)cc1 (stereo not drawn) | inactive | –
45 | c1ccc(-c2c3ccccc3nc3[nH]c4ccccc4c23)cc1 | inactive | –
46 | CC(C)N(Cc1ccccc1)S(=O)(=O)c1n[nH]c(C(C)(C)C)n1 | – | 14.9% [at 11.4 µM] (inactive)
47 | CC1CC(OCC(O)CN2CCN(Cc3ccccc3)CC2)CC(C)(C)C1 (stereo not drawn) | inactive | –
48 | CN(C)CCOC(=O)[C@@H](c1ccccc1)C1(O)CCCC1 | – | -6.43% [at 25.6 µM] (inactive)
49 | Cc1cnc(CNc2ncnc3ccc(-c4ccccc4Cl)cc23)cn1 | 15.8 µM (active) | –
50 | COc1ccccc1N1CCN(C[C@@H](O)COc2cccc3ccccc23)CC1 | 794 nM (active) and 316 nM (active) and 126 nM (active) | –

Row | Structure (SMILES) | AC50 | activity, negative = inhibition
51 | COc1ccccc1N1CCN(CCN2C(=O)CC3(CCCC3)CC2=O)CC1 | inactive | –
52 | COc1ccc(C(=O)N2CCC[C@@]3(CCN(Cc4ccccc4)C3)C2)cc1 | 7.94 µM (active) | –
53 | O=C(c1cc(C(F)(F)F)cc(C(F)(F)F)c1)N1CCC2(CC1)CN(c1ccncc1)C2 | inactive | –
54 | CN1CCN(C2=Cc3ccccc3Oc3ccc(Cl)cc32)CC1 | 0.0398 µM (active) | –
55 | COc1ccc2nc3oc(C(=O)NCc4cccs4)cc3cc2c1 | inactive | –
56 | O=C1CC[C@H](N2C(=O)c3ccccc3C2=O)C(=O)N1 | inactive | –
57 | CCn1c(-c2nonc2NC(=O)c2ccccc2)nc2ccccc21 | inactive | –
58 | Cn1c(=O)c2c(nc(N3CCN(c4ccccn4)CC3)n2Cc2ccccc2Cl)n(C)c1=O | inactive | –
59 | CCn1c(COc2ccc(C)cc2)nnc1SCc1ccc(C#N)cc1 | inactive | –
60 | COc1ccc2nc(N3C(=O)CC(Cc4ccc(Cl)cc4)C3=O)sc2c1 (stereo not drawn) | inactive | –
61 | CN(C)CC/C=C1\c2ccccc2Sc2ccc(Cl)cc21 | 2.51 µM (active) | –
62 | N#CCCn1c(=O)c(-c2ccccc2)nc2cnc(Oc3cccc(Cl)c3)nc21 | inactive | –
63 | O=C(O)c1ccc(C(=O)O)c(C(=O)O)c1.[NH-][C@@H]1CCCC[C@@H]1[NH-].[Pt] | – | 7.05% [at 11.4 µM] (inactive)
64 | CCn1c(CC(C)C)n[nH]c1=S | inactive | –
65 | NC([N-]/N=C/c1ccccn1)=[S]=[Fe].O=S(=O)(O)O | – | 8.09% [at 11.4 µM] (inactive)
66 | Cc1onc(-c2ccccc2Cl)c1C(=O)Nc1nnc(Cc2ccc(Cl)cc2)s1 | inactive | –
67 | CN(C)c1nc(-c2ccccc2C(F)(F)F)nc2ccccc12 | 10 µM (active) | –
68 | O=C(CSc1ccccc1)Nc1ccc(N2CCN(c3ccccc3)CC2)c(F)c1 | inactive | –
69 | C=C(C)C1CC=C(C)/C(=N/NC(=O)c2ccc(NC(=O)c3cccc(C)c3)cc2)C1 (stereo not drawn) | inactive | –
70 | CCOC(=O)c1ccc(N)cc1 | – | -7.44% [at 25.6 µM] (inactive)
71 | Cc1cc(NC(=O)c2c([N+](=O)[O-])cnn2C)no1 | inactive | –
72 | CCCCC1(C)OC(=O)C(=Cc2ccc(N(CC)CC)cc2)C(=O)O1 (stereo not drawn) | inactive | –
73 | CC(C)c1ccc(O)c(NC(=O)c2ncn[nH]2)c1 | inactive | –
74 | O=C(C1CCN(S(=O)(=O)N2CCOCC2)CC1)N1CCN(Cc2ccccc2)CC1 | inactive | –
75 | COc1ccc(CNC(C)(C)C)cc1Cl | inactive | –

Row | Structure (SMILES) | AC50 | activity, negative = inhibition
76 | Cc1ccc(NC(=O)C2CCN(S(=O)(=O)c3c(C)n[nH]c3C)CC2)nc1 | inactive | –
77 | O=C1COc2ccc(OCc3ccc(F)cc3)cc21 | inactive | –
78 | COCCn1c(=O)cnc2cnc(Oc3ccc(OC)cc3)nc21 | inactive | –
79 | CCC(=O)Nc1ccc(C(=O)NNC(=O)c2cccs2)cc1 | inactive | –
80 | Fc1ccc(Nc2ncncc2-c2ccoc2)cc1 | inactive | –
81 | N#C/C(=C\Nc1ccccn1)C(=O)c1ccco1 | – | -1.48% [at 11.4 µM] (inactive)
82 | O=C(Nc1ccc2ccccc2c1)c1onc2c1CCCC2 | inactive | –
83 | CC1(C)O[C@@H]2O[C@H]([C@H](O)CO/N=C3/[C@H]4O[C@@H]4[C@@H](O)[C@H]4[C@H]3CCn3c(=O)n(-c5ccccc5)c(=O)n34)[C@@H](O)[C@@H]2O1 | – | 7.2% [at 11.4 µM] (inactive)
84 | COc1cc(/C=C(\C#N)C(N)=O)cc(CSc2nc3ccccc3s2)c1O | 0.0251 µM (active) | –
85 | CC(C)(Oc1ccc(CCNC(=O)c2ccc(Cl)cc2)cc1)C(=O)O | – | 4.92% [at 25.6 µM] (inactive)
86 | CN(C)CCN(Cc1ccc(Cl)cc1)c1ccccn1 | 0.02 µM (active) | –
87 | CC(C)(O)C#Cc1ccc(C(=O)NCc2cccs2)s1 | 22.4 µM (active) | –
88 | NCC[C@H](N)C(=O)O | – | 6.66% [at 11.4 µM] (inactive)
89 | O=C(O)CSCCc1ccccc1 | – | -0.751% [at 11.4 µM] (inactive)
90 | CCC(=O)N1CCN(c2ccc(NC(=O)c3cccs3)cc2)CC1 | inactive | –
91 | CCOC(=O)C1=C(O)C(Nc2nccs2)(C(F)(F)F)N=C1C (stereo not drawn) | inactive | –
92 | O=C(O)CCCc1ccc2ccccc2c1 | – | 0.631% [at 11.4 µM] (inactive)
93 | C/C(=C/C(=O)NCc1ccccc1)C(=O)O | inactive | –
94 | COC(=O)[C@@]1(Cc2ccc(F)cc2)[C@H]2c3cc(C(=O)N4CCCC4)n(Cc4ccc(S(C)(=O)=O)cc4)c3C[C@H]2CN1C(=O)c1ccccc1 | inactive | –
95 | CCOc1ccc(C2=Nn3c(nnc3-c3ccco3)SC2)cc1 | inactive | –
96 | C[C@@H]1O[C@@H](n2cc(F)c(=O)[nH]c2=O)[C@H](O)[C@@H]1O | inactive | –
97 | COc1ccc(Nc2nnc(-c3ccc(N4CCOCC4)c([N+](=O)[O-])c3)c3ccccc23)cc1 | inactive | –
98 | Clc1ccc(CSc2nccn2Cc2ccccc2)cc1 | 5.01 µM (active) | –
